# High-throughput results from PubChem BioAssay.
# TbREL1 inh: TbREL1 inhibition, primary screen. TbREL1 RNA ligation, FRET fluorescence. inhibition, % at 9.66 µM. 0.49% of 89,000 active;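 active = inhibition above the mean inhibition across all screened compounds plus 3 SD, cut at about 11% in these data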;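 note: 0% = plate median of test wells and 100% = NSC42067 control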
# Target sequence (P86926 whole entry, looked up): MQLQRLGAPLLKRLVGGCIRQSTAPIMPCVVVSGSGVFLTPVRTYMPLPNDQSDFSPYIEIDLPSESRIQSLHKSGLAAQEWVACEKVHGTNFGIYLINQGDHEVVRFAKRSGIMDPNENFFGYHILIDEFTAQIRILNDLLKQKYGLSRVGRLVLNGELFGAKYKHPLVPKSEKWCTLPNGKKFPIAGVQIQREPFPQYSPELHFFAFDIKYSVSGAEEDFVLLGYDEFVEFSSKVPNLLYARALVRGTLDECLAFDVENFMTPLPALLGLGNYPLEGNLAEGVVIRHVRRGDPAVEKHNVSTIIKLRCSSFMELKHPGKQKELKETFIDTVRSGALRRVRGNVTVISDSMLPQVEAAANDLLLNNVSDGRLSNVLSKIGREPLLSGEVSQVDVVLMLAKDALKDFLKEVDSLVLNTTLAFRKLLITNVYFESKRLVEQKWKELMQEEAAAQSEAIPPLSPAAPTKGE
# TbREL1 confirm: TbREL1 inhibition, confirmation; shares compounds with TbREL1 inh; TbREL1 RNA ligation, FRET fluorescence; inhibition, % at 9.66 µM; 37% of 390 active; AID 1117282;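 active = mean inhibition across replicates above a set limit taken from the earlier primary screen, cut at about 11% in these data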;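 note: 0% = REL1 with substrate and DMSO and 100% = REL1 plus control inhibitor NSC42067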
# Numbers without * were called inactive. The entries come from a sample that favours hits as a whole.
SMILES,TbREL1 inh,others
O=C1NC(=NCc2ccccc2)S/C1=C\c1ccccc1,-0.3,
FC(F)(F)c1ccc2nc(CNc3nc(N4CCOCC4)nc4c3ncn4-c3ccsc3)[nH]c2c1,-0.7,
COc1ccc(C=Nn2c(-c3ccccc3F)n[nH]c2=S)cc1OCc1ccccc1,-2.9,
Cc1nc2ccc(S(=O)(=O)NCC(=O)NCc3ccccc3Cl)cc2s1,-0.1,
CCOC(=O)[C@@]12CCCC=C1N(CCc1ccc(Cl)cc1)C(=O)[C@H]2CC(=O)NCc1cccc2ccccc12,-0.2,
CC1CCC(C(C)C)C(OC(=O)Cn2c(-c3ccc(Br)cc3)[n+](C)c3ccccc32)C1 (stereo not drawn),9.2,
COC(=O)C1=C(C)N(Cc2ccccc2C(F)(F)F)C(=NCc2ccc(OC)cc2)NC1c1ccccc1 (stereo not drawn),13.4*,TbREL1 confirm=16.2*
CO[C@H]([C@H](C)/C=C/N(C)C=O)[C@@H](C)C(O)CC[C@H](C)[C@H](O)[C@H](C)[C@H]1OC(=O)/C=C/C(C)=C/C[C@H](O)C[C@@H]2C=CC[C@@H](C[C@H](OC)[C@@]3(CO3)[C@@H](OC)C[C@@H](OC)[C@@H]1C)O2 (stereo partly drawn),1.6,
O=C1NC(=S)S/C1=C\c1ccc(SCc2ccccc2)o1,42.7*,TbREL1 confirm=7.0
OC(CNC1Cc2ccccc2C1)COc1ccc(F)cc1 (stereo not drawn),4.4,
O=C(CCn1nnc(-c2cccs2)n1)NCc1ccco1,-0.8,
CC(=O)N1CCc2c1cccc2S(=O)(=O)NC(CC(C)C)C(=O)Nc1ccc(Cl)c(Cl)c1 (stereo not drawn),-1.8,
O=C1C2C(C(=O)N1Cc1ccco1)C1C=CC2C12CC2 (stereo not drawn),-1.9,
c1ccc(CNc2nc(NCCc3ccncc3)c3sccc3n2)cc1,-0.1,
COC(=O)C1=C(C)N(Cc2ccccc2C(F)(F)F)C(=NCc2cccc(C(F)(F)F)c2)NC1c1ccc(C(F)(F)F)cc1 (stereo not drawn),17.9*,TbREL1 confirm=19.8*
CCOC(=O)c1csc(NC(=O)C2CCCN(S(=O)(=O)c3ccccc3[N+](=O)[O-])C2)n1 (stereo not drawn),0.8,
COCCN(C(=O)/C=C/c1ccccc1)c1nnc(-c2cccnc2)s1,12.0*,TbREL1 confirm=-2.6
CC(=O)O[C@H]1[C@H](OC(C)=O)C[C@]2(OC(C)=O)C[C@H]1OC2=O,6.7,
O=C(OCc1cn(Cc2cccc(F)c2F)nn1)N1CCOCC1,6.0,
O=C(CSc1nnc(-c2ccccc2)n1-c1ccccc1)NN=C/C=C\c1ccccc1[N+](=O)[O-],-2.8,
CCOC(=O)[C@]12CCCC=C1N(CCCOC)C(=O)[C@@H]2CC(=O)N1CCSCC1,-6.6,
C[C@@H]1CN(S(=O)(=O)C(C)(C)C)[C@@H](CCO)/C1=C\CCO,-0.2,
O=C(CCS(=O)(=O)c1ccccc1)Nc1cc(Cl)ccc1F,3.2,
CCOC(=O)Cn1c2ccc(C)cc2c2nc(C)sc21,55.0*,TbREL1 confirm=4.8
COc1ccc(Cn2c(C)nc3c(c(=O)c4ccccc4n3C)c2=O)cc1,3.2,
SMILES,TbREL1 inh,others
C[C@H]1[C@@H](OC(=O)NCc2cccs2)CC[C@@]23CCCN2C(=O)CCC[C@@H]13,3.6,
O=C(N/N=C/c1ccc(OC(=O)c2ccccc2Cl)cc1)c1cc(O)cc(O)c1,12.4*,TbREL1 confirm=18.8*
CCc1ccc(OCCNc2cc(N3CCNC(C)C3)ccc2[N+](=O)[O-])cc1 (stereo not drawn),12.4*,TbREL1 confirm=8.8
CN(C)CCCN(C(=O)CCS(=O)(=O)c1ccccc1)c1nc2cc3c(cc2s1)OCO3,9.8,
CCCC1CCC2(CC1)CCC2OC(=O)Nc1cccc(Cl)c1 (stereo not drawn),3.3,
COc1cc2c(cc1NC(=O)CSc1nnc(-c3ccccn3)n1-c1ccccc1)oc1ccccc12,8.1,
CC(C)(C)c1ccc(CNc2nc(-c3ccccn3)nnc2-c2ccccc2)cc1,10.5,
Cn1c(SCC(=O)Nc2ccc(S(=O)(=O)Nc3nccs3)cc2)nc2sc3c(c2c1=O)CCCC3,-5.6,
COc1cc(O)c2c(=O)c3c(O[C@H]4O[C@@H](CO)[C@H](O)[C@@H](O)[C@@H]4O)ccc(O)c3oc2c1,-2.7,
O=Cc1cc([B-](F)(F)F)cs1,1.1,
COC[C@@H]1CCCN1c1cccc2c1S(=O)(=O)N1CC[C@@H](C1)O2,3.8,
Cc1ccc2nc(-c3ccc(NC(=O)CSc4nnc(-c5cccc(Cl)c5)n4Cc4ccco4)cc3)sc2c1,2.2,
CC(=O)N1CCc2cc(S(=O)(=O)NCCC(=O)NCc3ccc(Cl)cc3)ccc21,-3.5,
CSc1nc(-c2ccccc2)nn1S(=O)(=O)c1ccc(Cl)cc1,11.3*,TbREL1 confirm=3.2
Cc1ccc(C(=O)CCC(=O)Nc2ncccc2O)cc1,-1.8,
Cc1cc(=O)[nH]c(SCC(=O)Nc2ccc(Cl)cc2)n1,0.9,
Cc1ccc2c(c1)N(CCCC(=O)NCc1c(F)cccc1F)C(=O)CO2,-1.6,
CCC[C@H]1[C@@H](NC(=O)NCC)CC[C@@]23CCCN2C(=O)CCC[C@@H]13,-1.0,
CC(C)Cn1c(=O)cc(N2CCN(c3cccc(C(F)(F)F)c3)CC2)[nH]c1=O,-2.9,
COc1cc(NC(=O)c2csc(N)n2)cc(C(=O)Nc2cccc(C(F)(F)F)c2)c1,-2.1,
O[C@@H](Cc1ccccc1)[C@@H](/C=C/c1ccccc1)NCCc1ccccc1,11.4*,TbREL1 confirm=9.7
Cc1cccc(-n2c(=O)[nH]c3c(C(N)=O)nc(C(C)C)nc32)c1,-0.2,
Nn1c(SCc2ccc(Br)cc2)nnc1-c1n[nH]c2c1CCC2,1.2,
Cc1cc(C)cc(NC(=O)CSc2nc3[nH]c(=O)cc(O)c3s2)c1,-5.2,
CCOC(=O)c1ccc(NC2c3ncccc3C(=O)N2Cc2ccc(F)cc2)cc1 (stereo not drawn),4.8,
SMILES,TbREL1 inh,others
CC(C)(C)OC(=O)N1CCC(N[C@@H](Cc2ccccc2)C(=O)NCCc2c[nH]c3ccccc23)(C(=O)NC2CCCCC2)CC1,-5.3,
O=C1CCC[C@H]2C[C@H](NCc3ccco3)CC[C@]23CCCN13,-0.7,
COC(=O)c1cccc(Cn2ccc3ccc(-c4ccc5ccn(Cc6cccc(C(=O)OC)c6)c5c4)cc32)c1,-2.7,
CCOC(=O)Cn1c(=NC(=O)c2cccs2)sc2cc(C(=O)OC)ccc21,10.2,
CCOC(=O)c1c(C)n(C)c2cc([N+](=O)[O-])c(O)c([N+](=O)[O-])c12,11.2*,TbREL1 confirm=3.0
NC(=O)c1ncn([C@@H]2O[C@H](C(=O)N[C@H](Cc3ccccc3)C(=O)N3CCN(c4ccc(Cl)cn4)CC3)[C@@H](O)[C@H]2O)n1,-0.8,
Cc1oc2c(c1C(=O)c1ccccc1)C(=O)C(=O)c1ccccc1-2,29.2*,TbREL1 confirm=65.7*
O=C(CSc1nnc(-c2ccccc2)n1-c1ccc(Cl)cc1)NN=Cc1c[nH]c2ccccc12,-3.0,
CN(C)CCCn1c(SCC(=O)Nc2nccs2)nnc1-c1ccncc1,0.9,
CC(C)N(C(=O)CSc1ncnc2sc(-c3ccccc3)cc12)C(C)C,-3.2,
COc1cc([N+](=O)[O-])cc(/C=N/NC(=O)Cn2nc(C)cc2C)c1O,17.2*,TbREL1 confirm=3.9
COc1cccc(/C=C/C(=O)OCC(=O)c2ccc3c(c2)NC(=O)CO3)c1OC,-0.4,
CN(C)CCCN(C(=O)c1ccc2c(c1)CCCC2)c1nc2cc3c(cc2s1)OCO3,7.3,
CC(C)(C)c1ccc(S(=O)(=O)N2CCC(c3cn4ccccc4n3)CC2)cc1,-1.3,
CN1CCN(c2ccc(-c3csc(N4CCC(C(N)=O)CC4)n3)cc2)CC1,8.6,
Oc1ccc(Cc2ccccc2)c2cccnc12,-3.3,
O=C(Nc1nc2c(Br)cccc2s1)c1ccc2c(c1)OCCO2,10.5,
COc1cc(-c2oc3cc(O)cc(O)c3c(=O)c2O[C@@H]2O[C@H](COC3O[C@@H](C)[C@H](O)[C@@H](O)[C@H]3O)[C@@H](O)[C@H](O)[C@H]2O)ccc1O (stereo partly drawn),-4.1,
Nc1cc(S(=O)(=O)O)cc([N+](=O)[O-])c1O,21.4*,TbREL1 confirm=58.7*
